In PubChem BioAssay (Tox21):
Inconclusive results are not listed. Calls of active or inactive are those of the source. The call rests on the fitted dose curve.

Assay: qHTS assay to identify small molecule agonists of H2AX - cell viability counter screen (AID 1224847); further: nearly all actives have a fitted effect of over 30% in size; on activity change, negative = cytotoxicity: top concentration of the series differs between compounds
Conditions: CHO-K1 viability, CellTiter-Glo luminescence, 3 h; series mostly up to 154 µM; activity change, negative = cytotoxicity: at the top concentration
Source text: National Center for Advancing Translational Sciences [NCATS]
NIH Chemical Genomics Center [NCGC]
U.S. Environmental Protection Agency [EPA]
National Institutes of Environmental Health Sciences [NIEHS]
National Toxicology Program [NTP]
U.S. Food and Drug Administration [FDA]
HTRF phospho-H2AX (Ser139) assay (Cisbio Bioassays, US) enables the quantitative detection of the histone variant H2AX when phosphorylated on serine 139. When double-stranded DNA breaks, either by ionizing radiation or endogenous physiological processes, H2AX becomes phosphorylated at Ser139. This phospho-Ser139 serves as a sensitive biomarker for the detection of such breaks, localizing the site of DNA repair. So, HTRF phospho-H2AX Ser139 is a pertinent assay to study genome stability, the cell cycle, DNA repair, and it serves as a biomarker for cancer, and to understand aging. Wild type CHO-K1 cells were used to identify the inducers of Phospho-H2AX Ser 139 from the Tox21 compound collections. Also cytotoxicity of the Tox21 10K compound library against the CHO-K1 cell line was tested by measuring the cell viability using CellTiter-Glo assay (Promega, Madison, WI).
Tox21 Assay Protocol Summary:
The CHO-K1 cells suspended in culture medium containing 10% FBS were dispensed at 1000 cells/ 3 ul/well in 1536-well white wall/solid bottom plates (Greiner Bio-One North America, NC) using a Multidrop Combi (Thermo Fisher Scientific Inc., Waltham, MA). After the assay plates were incubated at 37C overnight, 23 nl of compounds at 15 concentrations (from 5-48 columns) or positive control (from 1 to 4 columns) were transferred to the assay plates using a Pintool station (Wako, San Diego, CA) into each well resulting in a final DMSO concentration of 0.76%. After 3hr incubation at 37C, 3 uL/well CellTiter-Glo luminescent cell viability reagent (Promega Corporation, Madison, WI) was added using a Flying Reagent Dispenser (FRD) (Aurora Discovery, CA). After incubation at room temperature for 30 min, the luminescence intensity was read using a ViewLux plate reader (PerkinElmer, Waltham, MA).
On the % scale 0 is the no-effect control and ±100 the full control effect; potency means the concentration at half of the fitted maximal effect.

SMILES | activity change, negative = cytotoxicity | Potency
CS(=O)(=O)c1ccc([C@@H](C[C@H]2CCC(=O)C2)C(=O)Nc2cnccn2)cc1Cl | -1.54% (inactive) | –
Cc1c(C2(c3cc(Br)c(O)c(Br)c3C)OS(=O)(=O)c3ccccc32)cc(Br)c(O)c1Br | – | 9.77 µM (active)
Nc1cccc2c(N)cccc12 | -1.78% (inactive) | –
CCCCCCCCCCCSCC(=O)O | -4.08% (inactive) | –
CC(C)Cc1ccc(CC(=O)O)cc1 | -0.797% [at 70.9 µM] (inactive) | –
Cc1ccc(Cl)cc1N | 0.227% (inactive) | –
C[C@@H]1C[C@H]2[C@@H]3CCC4=CC(=O)C=C[C@]4(C)[C@@]3(F)[C@@H](O)C[C@]2(C)[C@@]1(O)C(=O)COP(=O)(O)O | 0.714% (inactive) | –
CC[C@H]1OC(=O)[C@H](C)[C@@H](O[C@H]2C[C@@](C)(OC)[C@@H](O)[C@H](C)O2)[C@H](C)[C@@H](O[C@@H]2O[C@H](C)C[C@H](N(C)C)[C@H]2O)[C@](C)(O)C[C@@H](C)/C(=N\OCOCCOC)[C@H](C)[C@@H](O)[C@]1(C)O | -4.68% [at 70.9 µM] (inactive) | –
CC/C=C\C/C=C\C/C=C\CCCCCCCC(=O)OCC | -7.2% (inactive) | –
CCCCCCOC(=O)CCCCC | 0.37% (inactive) | –
CCN(CC)c1ccc(C(=C2C=CC(=[N+](CC)CC)C=C2)c2ccc(S(=O)(=O)O)cc2S(=O)(=O)[O-])cc1 | – | 12.7 µM (active)
CSCC[C@H](NC(=O)[C@H](Cc1c[nH]c2ccccc12)NC(=O)CCNC(=O)OC(C)(C)C)C(=O)N[C@@H](CC(=O)O)C(=O)N[C@@H](Cc1ccccc1)C(N)=O | 5.78% [at 70.9 µM] (inactive) | –
COc1ccc(C2C(=O)c3ccccc3C2=O)cc1 | 1.3% [at 70.9 µM] (inactive) | –
COc1ccc(-c2cc(=S)ss2)cc1 | 7.03% [at 70.9 µM] (inactive) | –
CC(C)COC(=O)c1ccc(O)cc1 | -2.14% (inactive) | –
O=C(CCS)OCC(COC(=O)CCS)(COC(=O)CCS)COC(=O)CCS | -8.91% (inactive) | –
COc1ccc(N)c([N+](=O)[O-])c1 | -5.52% (inactive) | –
COc1ccc(-n2nc(C(F)F)cc2-c2ccc(S(C)=O)cc2)cc1 (stereo not given) | 0.272% (inactive) | –
CCNc1nc(N)nc(Cl)n1 | 0.384% (inactive) | –
CC(C)(O)CCc1ccccc1 | 1.14% (inactive) | –

SMILES | activity change, negative = cytotoxicity | Potency
CCCCCCCCCCCCCCCCCC(=O)OCC(CC)CCCC (stereo not given) | -0.866% (inactive) | –
CC(C)(C)S | -3.13% (inactive) | –
CC(C)CC(O)CC(C)C | 2.04% (inactive) | –
Cc1ccc(N(CC2=NCCN2)c2cccc(O)c2)cc1 | -1.21% [at 70.9 µM] (inactive) | –
Cc1ccc(NC(=O)N(C)C)cc1NC(=O)N(C)C | -0.583% (inactive) | –
CCCCCc1ccco1 | -1.54% [at 70.9 µM] (inactive) | –
Cc1ccc(Nc2c(F)cccc2Cl)c(CC(=O)O)c1 | -0.628% [at 70.9 µM] (inactive) | –
Nc1ccc(S(=O)(=O)NCc2ccccc2)cc1 | -0.188% [at 70.9 µM] (inactive) | –
O=C(Nc1ccc(C(=O)O)c(O)c1)c1ccccc1 | 0.497% [at 70.9 µM] (inactive) | –
COC(=O)C1=C(C)NC(C)=C(C(=O)OC(C)(C)CN(C)CCC(c2ccccc2)c2ccccc2)C1c1cccc([N+](=O)[O-])c1 (stereo not given) | -4.8% [at 70.9 µM] (inactive) | –
COc1cc(C(C)=O)ccc1OCCCN1CCC(c2noc3cc(F)ccc23)CC1 | -12.4% [at 70.9 µM] (inactive) | –
CCCCCCCC/C=C/C(=O)O | 5.18% [at 70.9 µM] (inactive) | –
Nc1ccc(N=Nc2ccc(N)cc2)cc1 | 0.599% [at 70.9 µM] (inactive) | –
CC(=O)OCC(C)C | -1.11% (inactive) | –
O=[N+]([O-])c1ccc2ncccc2c1 | 2.41% (inactive) | –
C=CC(=O)O | 0.604% [at 70.9 µM] (inactive) | –
CCN(CC)CC(=O)Nc1c(C)cccc1C(=O)OC | -3.69% [at 70.9 µM] (inactive) | –
O=C(NC(Cc1cc(=O)[nH]c2ccccc12)C(=O)O)c1ccc(Cl)cc1 (stereo not given) | 0.986% [at 70.9 µM] (inactive) | –
FC(F)(F)C(F)(F)C(F)(F)C(F)(F)CCI | -8.54% [at 70.9 µM] (inactive) | –
ClC1=C(Cl)C1(Cl)Cl | -1.13% (inactive) | –
